Measurements as given in ChEMBL document CHEMBL1201862, “PubChem BioAssay data set” (2004).
Several values for one entry are separate records, joined by “and”; a condition that tells them apart may be missing. Equal entries are not always repeated. Hit rate of the full screen: of about 1,500 compounds, about 140 (9.3%) were called active. The rule behind the calls is not given here. The entries come from a sample that favours actives as a whole.

Test: AlphaScreen signal interference with preloaded methylated product, dose response, artefact control for NSD2 inhibitor project, biochemical, cherry-picked samples (AID 1053174);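 note: actives lower the AlphaScreen signal from the preloaded product and count as artifacts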

AbsAC35, active:
CCc1ccc(S(=O)(=O)/N=C2\C=C(NS(=O)(=O)c3ccccc3)C(=O)c3ccccc32)cc1 15.7 µM
O=C(COC(=O)c1ccccc1)Nc1ncc([N+](=O)[O-])s1 21.8 µM
CN(C)C=O.O=C(O)c1ccccc1NS(=O)(=O)c1ccc(N/N=C/c2ccc(O)c(O)c2)c([N+](=O)[O-])c1 10.8 µM
O=C(O)CCNc1ccc(NCCC(=O)O)c2c1C(=O)c1ccccc1C2=O 11.8 µM
CC(C)(C)c1ccc(S(=O)(=O)/N=C2\C=C(NS(=O)(=O)c3ccccc3)C(=O)c3ccccc32)cc1 13 µM
CSc1ccc(/C=N/Nc2cccc(C(=O)O)c2)cc1 12 µM
CC1CCCC(C)N1/N=C/c1ccc(O)c(O)c1 (stereo not given) 10.9 µM
Cc1ccc(-n2[nH]c(C)c(/C=N/Nc3ccc([N+](=O)[O-])cc3[N+](=O)[O-])c2=O)cc1C 13.4 µM
O=S(=O)(O)c1cc(Cl)cc(N=Nc2ccc(O)cc2O)c1O 14.5 µM
CC1=C/C(=C\c2ccc(Br)o2)C(=O)O1 25.7 µM
O=C(Cc1nnc(NC(=O)c2ccccc2)s1)N/N=C\c1ccc(O)c(O)c1 10.6 µM
Cc1cccc(C)c1N=Nc1c(C)cc(O)cc1C 20.6 µM
CCN1/C(=C/c2ccc3cc(C)ccc3[n+]2CC)Sc2cc(C)c(C)cc21 19.3 µM and 11.4 µM
CCS(=O)(=O)C1=NN2C(=N)/C(=C\c3ccc(SCc4ccco4)o3)C(=O)N=C2S1 18.7 µM
CC1=NN(c2ccccc2)C(=O)C1/C=C1\NC(=S)NC1=O (stereo not given) 28.8 µM
O=C(O)c1ccccc1N=N/C(=N/Nc1cc(S(=O)(=O)O)ccc1O)c1ccccc1 13.7 µM
CCN(CC)c1ccc2c(-c3ccc(S(=O)(=O)O)cc3S(=O)(=O)[O-])c3ccc(=[N+](CC)CC)cc-3oc2c1 14.9 µM
O=[N+]([O-])c1ccc(N2CCCC2)cc1N1CCCC1 18.9 µM
O=C1N=C(Nc2ccccc2Cl)S/C1=C\c1cccc([N+](=O)[O-])c1O 17.4 µM
NCCc1c(-c2ccccc2)n(-c2ccccc2)c2ccccc12 18.5 µM
COc1ccc(S(=O)(=O)N2CCN(CC(=O)c3ccc(O)c(O)c3)CC2)cc1 12.5 µM
CCN(c1ccccc1)S(=O)(=O)c1cc(C(=O)O)ccc1C 17.7 µM
CC(=O)c1ccc2c(c1)C1C=CCC1C(C(=O)O)N2 (stereo not given) 13.9 µM
O=C(CN1CCN(S(=O)(=O)c2ccc(Cl)cc2)CC1)c1ccc(O)c(O)c1 14.7 µM
CC(C)c1ccc(S(=O)(=O)N2CCN(CC(=O)c3ccc(O)c(O)c3)CC2)cc1 14.6 µM
Cc1ccc(NC(=O)CCCCCC2NC(=O)NC2C)cc1 (stereo not given) 13.9 µM
COc1cc(OC)c(OC)cc1CCC(C)NCCC(c1ccccc1)c1ccccc1 (stereo not given) 11.1 µM
Cc1ccc2[nH]c(/C(C#N)=C/c3ccc(O)c(O)c3)nc2c1 22.9 µM
Cc1ccccc1NC1=C/C(=N\S(=O)(=O)c2ccc(C(=O)O)cc2)c2ccccc2C1=O 11.8 µM
O=C1/C(=C\c2cccc(O)c2O)SC(=S)N1Cc1ccccc1 14.9 µM
CCN(CC)c1ccc(/C=C/c2ccc3ccc(OC)cc3[n+]2CC)cc1 11.4 µM
CN(C=[N+](C)C)c1cccc2c1C(=O)c1ccccc1C2=O 15.2 µM
CN(C)c1ccc(CNCCC(Cc2ccccc2)c2ccco2)cc1 (stereo not given) 16.6 µM
N#C/C(=C/c1ccc(O)c(O)c1)c1nc2ccccc2[nH]1 15 µM
Cc1ccc(C)c(S(=O)(=O)/N=C2\C=C(NS(=O)(=O)c3ccccc3)C(=O)c3ccccc32)c1 11.3 µM
CC1COCC(C)N1C1=C(Cl)C(=O)c2ccccc2C1=O (stereo not given) 12.2 µM
N#C/C(=C/c1ccc(O)c(O)c1)C(=O)NCc1ccc(Cl)cc1 14.6 µM
O=[N+]([O-])c1ccccc1/C=C\C=N\N1CCN(c2ccccc2)CC1 17.5 µM
COc1cccc2c(SCC(=O)N/N=C/c3ccc(O)c(O)c3)cc(C)nc12 12.7 µM
N=C1/C(=C/c2ccc(O)c(O)c2)C(=O)N=C2SC(CC(=O)N3CCCC3)=NN12 10.6 µM
O=C(Oc1ccccc1)c1cc(O)c(O)c(O)c1 17.2 µM
O=S(=O)(O)c1cc(O)c(N=Nc2ccc(O)cc2O)c2ccccc12 12.8 µM
Cc1[nH]c(O)nc1C(=O)CCCCC(=O)OCC(=O)Nc1ccccn1 11.4 µM
CCn1nc([N+](=O)[O-])c(C(C#N)c2nc3cc(C(F)(F)F)ccc3s2)c(Cl)c1=O (stereo not given) 22.2 µM
COCC/N=c1\scc(-c2ccco2)n1/N=C/c1ccc(O)c(O)c1O 11.7 µM
Cc1cc2c(=Cc3ccc(N(C)C)cc3)c3ccccc3n2[n+]1C 14.4 µM
O=C(/C=C/c1ccc(O)c(O)c1)c1ccccc1O 20.7 µM
O=C(O)CCCNc1cc(N2CCN(C(=O)c3ccco3)CC2)c2noc3c2c1C(=O)c1ccccc1-3 11.2 µM
Cc1ccc(S(=O)(=O)/N=C2\C=C(Nc3cccc(C(=O)O)c3)C(=O)c3ccccc32)c(C)c1 11.5 µM
Nc1ccc(Nc2ccccc2)c(S(=O)(=O)O)c1 31.6 µM
COc1ccccc1-c1nnc2n1N=C(c1ccc(O)c(O)c1)CS2 18.5 µM
CC(C)c1ccc(S(=O)(=O)/N=C2\C=C(NS(=O)(=O)c3ccccc3)C(=O)c3ccccc32)cc1 11.3 µM
Cc1cc(C=O)c(C)n1-c1ccc(N2CCCCC2)c([N+](=O)[O-])c1 17.3 µM
CCCn1nc([N+](=O)[O-])c(C(C#N)c2nc3ccccc3s2)c(Cl)c1=O (stereo not given) 13.4 µM
O=C1NC(=O)/C(=C\c2ccc(O)cc2O)S1 18.9 µM
